# PubChem BioAssay (NCI)
# Compounds without any hit were thinned out: in the full panel of roughly 83,000, 20% have a hit.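 Note: values are percent growth. 100 is the growth of untreated cells, values between 100 and 0 indicate rising inhibition; between -100 and 0 indicates cell death.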 Values without a mark were called inactive. The source made the active and inactive calls. How the source made its calls: active means growth percent below 10; inactive means the rest.
# Experiments:
# Test in all cases: NCI-60 one-dose screen, 48 h (100 = growth as untreated, 0 = no growth, -100 = all killed)
# Settings in all cases: 10 µM unless noted
# [1] = tested on: SK-MEL-2 melanoma
# [2] = tested on: EKVX NSCLC
# [3] = tested on: SN12C renal
# [4] = tested on: UO-31 renal
# [5] = tested on: TK-10 renal
# [6] = tested on: ACHN renal
# [7] = tested on: CAKI-1 renal
# [8] = tested on: A498 renal
# [9] = tested on: CCRF-CEM leukemia
# [10] = tested on: MOLT-4 leukemia
# [11] = tested on: SR leukemia
# [12] = tested on: RPMI-8226 leukemia
# [13] = tested on: OVCAR-8 ovarian
# [14] = tested on: OVCAR-5 ovarian
# [15] = tested on: OVCAR-4 ovarian
# [16] = tested on: SK-OV-3 ovarian
# [17] = tested on: IGROV1 ovarian
# [18] = tested on: HS 578T breast
# [19] = tested on: NCI/ADR-RES ovarian
SMILES,growth [1],growth [2],growth [3] [%],growth [4],growth [5] [%],growth [6],growth [7] [%],growth [8],growth [9],growth [10],growth [11],growth [12],growth [13],growth [14] [%],growth [15],growth [16] [%],growth [17],growth [18],growth [19]
COC(=O)[C@@H](Cc1c[nH]c2ccccc12)NC(=O)CCCCOc1cc(O)c2c(=O)cc(-c3ccccc3)oc2c1,90.5%,86.8%,95.2,68.8%,132,91.8%,71.9,70%,83.1%,65.1%,72.3%,71.8%,87.5%,104,80%,97.7,87.5%,80.9%,80.9%
O=c1oc2ccc(-c3ccc(F)cc3F)cc2c(=O)n1-c1ccc(Br)cc1F,41%,73.5%,46.2,84.5%,64.8,80.5%,61.9,37.4%,56.3%,57.8%,85.1%,31.6%,69.5%,108,78.7%,63.9,58.3%,47.2%,75.3%
CC(C)(C)c1cc(NC(=O)Nc2ccc(-c3cn4c5c(sc4n3)CCc3c[nH]cc3-5)cc2)no1,-11.7% (active),32.9%,44.2,7.92% (active),65.2,21.2%,13.9,-17.9% (active),15.1%,-10.8% (active),2.1% (active),-18.6% (active),32.7%,47.7,49%,33.7,38%,-10.4% (active),29%
CCCCc1nc2c(N)nc3ccccc3c2n1Cc1cccc(CN)c1,79.4%,77%,68.9,70.5%,89.9,65%,14.2,16.3%,23.9%,33.9%,2.23% (active),42.5%,63.9%,109,53.6%,91.2,62.8%,67.2%,93.5%
CN1CCN(CCNc2nc(-c3cccc(NS(=O)(=O)c4cccc5c(N(C)C)cccc45)c3)cs2)CC1,103%,50%,58.9,56.8%,90.7,72.5%,58.6,67.5%,60.1%,44.6%,23.4%,35.8%,75.9%,90.3,71.5%,91.6,78.5%,87.9%,86.9%
O=C(CCCCCCN1CC(=O)N2[C@@H](c3cccs3)c3[nH]c4ccccc4c3C[C@H]2C1=O)NO,77.8%,92.2%,93.8,82.7%,85.5,96.7%,88.5,87.3%,24.2%,19.3%,35.6%,55%,61.7%,70.4,95.6%,101,94.3%,81.1%,90.4%
NS(=O)(=O)c1ccc(CCn2c(-c3ccc(C(=O)O)cc3)nc(-c3ccccc3)c2-c2ccccc2)cc1,104%,100%,101,90.8%,102,103%,88.7,102%,104%,108%,99.7%,100%,111%,103,99.4%,111,108%,101%,105%
CCC1=Cc2c(OC)cccc2OC12C=Cc1c(OC)cccc1O2 (centres undefined),65.8%,52.4%,42,39.8%,101,35.9%,28.4,6.92% (active),16.2%,15.8%,15.2%,25.2%,24.3%,36.5,76.7%,56.5,29.8%,28.4%,-24.2% (active)
Cc1csc(/N=C(N)/N=C(\N)c2cccc(C#N)c2)n1,47.8%,82.8%,92.3,76.3%,168,84.9%,53.9,69.4%,82.7%,85.6%,30.2%,87.8%,85.8%,106,97.2%,76.3,77.7%,83.1%,58.3%
Cc1ccc2c(n1)C(=O)C(Cl)=C(Nc1ccc(C(C)C)cc1)C2=O,71.2%,-0.749% (active),46.4,-65.3% (active),145,-77.2% (active),77.3,133%,3.85% (active),,3.93% (active),-21.7% (active),8.76% (active),103,-74% (active),106,-53% (active),55.6%,49.9%
